Data reported in PubChem BioAssay (NCI).
About 79,000 compounds went through this panel and 15% of them were active in at least one assay; those are over-represented in the sample as a whole. Activity calls are given as the source filed them. Rule as the data show it: active = growth inhibition above about 70%; inactive = the rest.

How the values were obtained:
[1] = NCI Yeast Anticancer Drug Screen. Data for the rad52 strain (AID 147);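 also: 0% = growth of vehicle-treated control cultures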; conditions: S. cerevisiae rad52 mutant growth inhibition, hits give high values
In short: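 Compounds are applied to a genetically defined yeast strain lacking normal DNA damage repair, and inhibition of growth is expressed relative to cultures given vehicle only.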

[2] = NCI Yeast Anticancer Drug Screen. Data for the wt1 strain (AID 149);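 also: 0% = growth of vehicle-treated wt1 cultures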; conditions: S. cerevisiae wt1 strain (SPY 50644) growth inhibition, hits give high values
In short: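 Growth inhibition read against vehicle controls after compound exposure of the wt1 yeast strain.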

[3] = NCI Yeast Anticancer Drug Screen. Data for the rad50EPP+ strain (AID 151);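 also: 0% = growth of vehicle-treated control cultures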; conditions: S. cerevisiae rad50 mutant strain, hits give high values
In short: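 Compounds were applied to the rad50EPP+ yeast strain, which bears a defined DNA repair alteration, and growth inhibition was determined relative to vehicle-treated cultures.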

[4] = NCI Yeast Anticancer Drug Screen. Data for the mgt1 strain (AID 153); conditions: S. cerevisiae mgt1 mutant growth inhibition, hits give high values
In short: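 Strain: mgt1 yeast, one of a set carrying defined DNA damage repair or cell cycle control alterations. Compound-treated growth compared with vehicle.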

[5] = NCI Yeast Anticancer Drug Screen. Data for the rad50 strain (AID 155);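 also: 0% = growth of vehicle-only cultures of the same strain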; conditions: S. cerevisiae rad50 strain growth inhibition, hits give high values
In short: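 Readout: growth inhibition relative to vehicle-treated cultures. Compound exposure was carried out in a genetically defined yeast strain deficient in DNA damage repair.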

[6] = NCI Yeast Anticancer Drug Screen. Data for the mec2-1 strain (AID 157); conditions: S. cerevisiae mec2-1 strain, hits give high values
In short: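 Strain: mec2-1 (DNA repair/cell cycle alteration). Compound exposure, then growth measured; inhibition expressed relative to vehicle.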

[7] = NCI Yeast Anticancer Drug Screen. Data for the rad14 strain (AID 159);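 also: 0% = growth of vehicle-treated control cultures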; conditions: S. cerevisiae rad14 strain growth inhibition, hits give high values
In short: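 Growth inhibition vs vehicle controls; genetically altered yeast strain (DNA damage repair defect) treated with test compounds.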

[8] = NCI Yeast Anticancer Drug Screen. Data for the sgs1 mgt1 strain (AID 161);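 also: 0% = growth of cultures given vehicle only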; conditions: S. cerevisiae sgs1 mgt1 strain, hits give high values
In short: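 Test agents were incubated with a DNA-repair-mutant yeast strain. Growth was then read and compared against vehicle-treated controls.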

[9] = NCI Yeast Anticancer Drug Screen. Data for the cln2 rad14 strain (AID 165);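 also: 0% = growth equal to vehicle treated cultures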; conditions: S. cerevisiae cln2 rad14 strain, hits give high values
In short: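 Compounds are applied to the cln2 rad14 yeast strain, and growth is then compared with that of vehicle-treated cultures to give inhibition.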

[10] = NCI Yeast Anticancer Drug Screen. Data for the bub3 strain (AID 167); conditions: S. cerevisiae bub3 mutant strain, hits give high values
In short: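 Readout: yeast growth inhibition, expressed relative to vehicle-only wells. The test organism is a mutant strain from a panel with lesions in DNA repair or checkpoint genes.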

[11] = NCI Yeast Anticancer Drug Screen. Data for the wt2 strain (AID 169);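 also: 0% = growth of vehicle-treated yeast cultures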; conditions: S. cerevisiae wt2 strain growth inhibition, hits give high values
In short: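 This strain belongs to a panel of yeast strains with defined genetic alterations in DNA damage repair or cell cycle control. Compounds are applied, and growth inhibition is measured against vehicle-treated cultures.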

[12] = NCI Yeast Anticancer Drug Screen. Data for the mlh1 strain (AID 171);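 also: 0% = growth of vehicle-treated control cultures of the same strain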; conditions: S. cerevisiae mlh1 strain growth inhibition, hits give high values
In short: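 Growth of the mutant yeast strain after compound exposure, expressed as inhibition relative to vehicle-only controls.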

[13] = NCI Yeast Anticancer Drug Screen. Data for the sgs1 strain (AID 173);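 also: 0% = growth of vehicle-only control cultures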; conditions: S. cerevisiae sgs1 mutant, hits give high values
In short: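 Growth of a yeast strain bearing a defined genetic alteration is measured after compound treatment. Inhibition is expressed relative to vehicle-only controls.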

[14] = NCI Yeast Anticancer Drug Screen. Data for the mlh1 rad18 strain (AID 175); conditions: S. cerevisiae mlh1 rad18 strain growth inhibition, hits give high values
In short: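 Read-out is yeast growth inhibition, calculated against vehicle-only controls. The compound was applied to a strain engineered with DNA damage repair alterations.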

[15] = NCI Yeast Anticancer Drug Screen. Data for the rad18 strain (AID 177); conditions: S. cerevisiae rad18 mutant growth inhibition, hits give high values
In short: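 Growth of the mutant yeast strain after compound exposure, normalised to vehicle-only cultures.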

[16] = NCI Yeast Anticancer Drug Screen. Data for the CLN2oe strain (AID 163);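 also: 0% = growth of vehicle-only control cultures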; conditions: S. cerevisiae CLN2oe strain, hits give high values
In short: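 Growth of a genetically modified yeast strain is measured after compound exposure and compared with cultures given vehicle alone.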

[17] = at 5.0 µM (retest, dose inferred, filed as 0.5)
[18] = at 50.0 µM (retest, dose inferred, filed as 5.0)

Measured: growth inhibition

CCCCCCCCC/C=C/C=C/C(=O)NCC(=O)NC1C(O)C(O)C(Nc2ncnc3nc[nH]c23)OC1C(O)CO (stereo unspecified)
inactive: [1]; at 1.2 µM -19% | [1]; at 3.7 µM 11% | [1]; at 11.0 µM 10% | [1]; at 33.0 µM 69% | [1]; at 100.0 µM 67% | [2]; at 1.2 µM -41% | [2]; at 3.7 µM -23% | [2]; at 11.0 µM -27% | [2]; at 33.0 µM 33% | [2]; at 100.0 µM 20% | [3]; at 1.2 µM -19% | [3]; at 3.7 µM -17% | [3]; at 11.0 µM -15% | [3]; at 33.0 µM -36% | [3]; at 100.0 µM -48% | [4]; at 1.2 µM -33% | [4]; at 3.7 µM -22% | [4]; at 11.0 µM -14% | [4]; at 33.0 µM 43% | [4]; at 100.0 µM 39% | [5]; at 1.2 µM -53% | [5]; at 3.7 µM -47% | [5]; [17] 47% | [5]; at 11.0 µM -52% | [5]; at 33.0 µM -75% | [5]; at 50.0 µM 16.9% | [5]; at 100.0 µM -24% | [6]; at 1.2 µM -61% | [6]; at 3.7 µM -30% | [6]; [17] 9% | [6]; at 11.0 µM 14% | [6]; at 33.0 µM -11% | [6]; [18] 43% | [6]; at 50.0 µM 6.95% | [6]; at 100.0 µM -27% | [7]; at 1.2 µM -17% | [7]; at 3.7 µM -5% | [7]; at 11.0 µM -8% | [7]; at 33.0 µM 8% | [7]; at 100.0 µM 51% | [8]; [17] 2% | [8]; [18] -55% | [8]; at 50.0 µM 69.2% | [9]; [17] -1% | [9]; [18] -13% | [9]; at 50.0 µM 10.8% | [10]; at 1.2 µM -64% | [10]; at 3.7 µM -38% | [10]; [17] 5% | [10]; at 11.0 µM -58% | [10]; at 33.0 µM 5% | [10]; [18] -16% | [10]; at 50.0 µM 24.9% | [10]; at 100.0 µM 3% | [11]; at 1.2 µM 7% | [11]; at 3.7 µM 24% | [11]; at 11.0 µM 53% | [11]; at 33.0 µM 61% | [11]; at 100.0 µM 56% | [12]; at 1.2 µM -44% | [12]; at 3.7 µM -38% | [12]; at 11.0 µM -50% | [12]; at 33.0 µM 18% | [12]; at 100.0 µM -29% | [13]; at 1.2 µM -21% | [13]; at 3.7 µM 8% | [13]; at 11.0 µM 14% | [13]; at 33.0 µM 65% | [13]; at 100.0 µM 59% | [14]; [17] 20% | [14]; [18] 41% | [14]; at 50.0 µM 49.4% | [15]; at 1.2 µM -7% | [15]; at 3.7 µM 7% | [15]; at 11.0 µM 21% | [15]; at 33.0 µM 53% | [15]; at 100.0 µM 48%
active: [5]; [18] 83%

CCN(CC)CCNc1ccc([N+](=O)[O-])c2nc3ccc(OC)cc3c(N)c12
inactive: [1]; at 1.2 µM -23% | [1]; at 3.7 µM -13% | [1]; at 11.0 µM 19% | [2]; at 1.2 µM -8% | [2]; at 3.7 µM -14% | [2]; at 11.0 µM -17% | [2]; at 33.0 µM -6% | [2]; at 100.0 µM 54% | [3]; at 1.2 µM 11% | [3]; at 3.7 µM 7% | [3]; at 11.0 µM 30% | [3]; at 33.0 µM 69% | [4]; at 1.2 µM -20% | [4]; at 3.7 µM -20% | [4]; at 11.0 µM -16% | [4]; at 33.0 µM 15% | [5]; at 1.2 µM -3% | [5]; at 3.7 µM -2% | [5]; [17] 13% | [5]; at 11.0 µM 35% | [5]; at 50.0 µM 48.4% | [6]; at 1.2 µM -24% | [6]; at 3.7 µM -19% | [6]; [17] -5% | [6]; at 11.0 µM -8% | [6]; at 33.0 µM 5% | [6]; [18] 21% | [6]; at 50.0 µM -26.1% | [6]; at 100.0 µM 42% | [8]; [17] -12% | [8]; [18] 48% | [8]; at 50.0 µM 58.4% | [16]; at 1.2 µM 10% | [16]; at 3.7 µM 15% | [16]; at 11.0 µM 22% | [16]; at 33.0 µM 25% | [16]; at 100.0 µM 64% | [9]; [17] 3% | [9]; [18] 33% | [9]; at 50.0 µM 6.25% | [10]; at 1.2 µM -23% | [10]; at 3.7 µM -16% | [10]; [17] -24% | [10]; at 11.0 µM -36% | [10]; at 33.0 µM -17% | [10]; [18] 18% | [10]; at 50.0 µM -0.6% | [10]; at 100.0 µM 64% | [11]; at 1.2 µM 15% | [11]; at 3.7 µM 6% | [11]; at 11.0 µM 10% | [11]; at 33.0 µM 28% | [12]; at 1.2 µM -2% | [12]; at 3.7 µM 4% | [12]; at 11.0 µM 5% | [12]; at 33.0 µM 27% | [13]; at 1.2 µM -8% | [13]; at 3.7 µM -9% | [13]; at 11.0 µM -16% | [13]; at 33.0 µM 10% | [14]; [17] -22% | [14]; at 50.0 µM 68% | [15]; at 1.2 µM 1% | [15]; at 3.7 µM 4% | [15]; at 11.0 µM 7% | [15]; at 33.0 µM 23%
active: [1]; at 33.0 µM 74% | [1]; at 100.0 µM 90% | [3]; at 100.0 µM 79% | [4]; at 100.0 µM 73% | [5]; at 33.0 µM 79% | [5]; [18] 89% | [5]; at 100.0 µM 93% | [11]; at 100.0 µM 70% | [12]; at 100.0 µM 85% | [13]; at 100.0 µM 82% | [14]; [18] 86% | [15]; at 100.0 µM 86%
